# Source: article PMC7862700, “An all-to-all approach to the identification of sequence-specific readers for epigenetic DNA modifications on cytosine”
# Legend:
# Assay in all cases: DAPPL (digital affinity profiling via proximity ligation, sequencing); 10 mM Tris-HCl pH 7.5, 50 mM NaCl, 1 mM DTT, 4% glycerol, room temperature, 30 min; GST-TFs on glutathione beads, 16-mer random dsDNA library, 0.1% formaldehyde crosslink after washing; high values mean tight binding
# FLI1 = target: T1, FLI1 (Homo sapiens, UniProt Q01543 1-452); details: protein: recombinant; tags: N-terminal GST; dsDNA, one strand shown
# T1 sequence: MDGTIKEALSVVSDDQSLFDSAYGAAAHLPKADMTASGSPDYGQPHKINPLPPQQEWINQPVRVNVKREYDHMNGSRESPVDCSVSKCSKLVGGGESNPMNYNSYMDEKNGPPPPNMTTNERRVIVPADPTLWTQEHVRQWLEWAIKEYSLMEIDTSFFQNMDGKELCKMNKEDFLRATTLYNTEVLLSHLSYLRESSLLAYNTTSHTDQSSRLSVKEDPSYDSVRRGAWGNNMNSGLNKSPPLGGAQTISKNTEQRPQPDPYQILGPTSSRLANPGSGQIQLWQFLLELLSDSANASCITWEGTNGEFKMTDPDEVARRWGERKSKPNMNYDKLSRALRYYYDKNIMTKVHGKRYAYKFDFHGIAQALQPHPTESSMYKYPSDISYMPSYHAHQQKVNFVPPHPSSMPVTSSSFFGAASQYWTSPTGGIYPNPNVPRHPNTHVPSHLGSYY
# Outline: (§1)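 Binding signal is given per hexamer as its read frequency for a factor divided by its frequency in the tag-only sample. GST-fused human transcription factors were expressed in yeast, captured on glutathione beads, barcoded with DNA and pooled with that sample, then incubated with 200 nmole of a 16-mer random double-stranded DNA library in Tris/NaCl/DTT/glycerol buffer for 30 min at room temperature. The pools were then washed, crosslinked, proximity-ligated, amplified by PCR and sequenced on an Illumina NextSeq500.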
# ELK1 = target: T2, ELK1 (Homo sapiens, UniProt P19419 1-428); details: protein: recombinant; tags: N-terminal GST; dsDNA, one strand shown
# T2 sequence: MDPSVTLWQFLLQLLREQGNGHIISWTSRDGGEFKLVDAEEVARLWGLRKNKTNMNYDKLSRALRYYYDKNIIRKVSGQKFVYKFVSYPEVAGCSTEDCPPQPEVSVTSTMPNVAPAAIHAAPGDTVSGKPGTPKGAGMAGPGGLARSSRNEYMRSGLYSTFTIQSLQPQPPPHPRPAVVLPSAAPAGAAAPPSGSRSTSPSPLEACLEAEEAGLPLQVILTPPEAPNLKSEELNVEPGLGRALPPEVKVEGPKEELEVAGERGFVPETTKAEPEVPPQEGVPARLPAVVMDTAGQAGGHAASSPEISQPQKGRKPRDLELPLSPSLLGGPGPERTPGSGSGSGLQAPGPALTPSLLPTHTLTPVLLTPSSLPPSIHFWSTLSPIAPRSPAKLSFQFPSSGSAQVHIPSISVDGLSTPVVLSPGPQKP
# Outline: as §1
# GABPA = target: T3, GABPA (Homo sapiens, UniProt Q06546 1-454); details: protein: recombinant; tags: N-terminal GST; dsDNA, one strand shown
# T3 sequence: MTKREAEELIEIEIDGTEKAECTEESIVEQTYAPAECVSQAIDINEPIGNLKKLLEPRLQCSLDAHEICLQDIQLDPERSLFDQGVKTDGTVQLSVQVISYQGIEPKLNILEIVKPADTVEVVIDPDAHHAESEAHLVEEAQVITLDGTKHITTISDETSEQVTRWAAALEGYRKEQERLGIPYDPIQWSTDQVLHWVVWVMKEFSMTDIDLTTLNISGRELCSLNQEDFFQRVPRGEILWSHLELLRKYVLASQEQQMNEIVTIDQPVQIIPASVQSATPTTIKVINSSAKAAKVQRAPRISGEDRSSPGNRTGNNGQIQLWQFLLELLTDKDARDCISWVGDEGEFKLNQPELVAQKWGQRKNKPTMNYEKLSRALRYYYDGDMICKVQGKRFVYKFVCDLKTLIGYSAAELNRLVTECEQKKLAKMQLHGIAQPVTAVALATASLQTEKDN
# Outline: as §1
# ERG = target: T4, ERG (Homo sapiens, UniProt P11308 1-479); details: protein: recombinant; tags: N-terminal GST; dsDNA, one strand shown
# T4 sequence: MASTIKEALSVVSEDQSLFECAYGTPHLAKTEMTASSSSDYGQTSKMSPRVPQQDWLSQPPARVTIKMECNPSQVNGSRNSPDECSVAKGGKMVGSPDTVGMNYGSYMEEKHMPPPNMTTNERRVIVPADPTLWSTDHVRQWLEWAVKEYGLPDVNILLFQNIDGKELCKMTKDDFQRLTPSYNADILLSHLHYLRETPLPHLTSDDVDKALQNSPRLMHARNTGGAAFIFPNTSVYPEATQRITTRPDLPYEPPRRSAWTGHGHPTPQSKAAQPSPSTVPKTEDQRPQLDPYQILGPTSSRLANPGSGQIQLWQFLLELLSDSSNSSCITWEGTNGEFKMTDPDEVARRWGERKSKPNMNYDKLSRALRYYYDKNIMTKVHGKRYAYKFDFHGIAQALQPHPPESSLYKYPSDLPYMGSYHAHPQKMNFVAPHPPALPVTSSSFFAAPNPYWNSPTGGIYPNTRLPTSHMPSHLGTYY
# Outline: as §1
# ELF1 = ELF1 (Homo sapiens, UniProt P32519 1-619); details: protein: recombinant; tags: N-terminal GST; dsDNA, one strand shown
# Chain of ELF1 (P32519 whole entry): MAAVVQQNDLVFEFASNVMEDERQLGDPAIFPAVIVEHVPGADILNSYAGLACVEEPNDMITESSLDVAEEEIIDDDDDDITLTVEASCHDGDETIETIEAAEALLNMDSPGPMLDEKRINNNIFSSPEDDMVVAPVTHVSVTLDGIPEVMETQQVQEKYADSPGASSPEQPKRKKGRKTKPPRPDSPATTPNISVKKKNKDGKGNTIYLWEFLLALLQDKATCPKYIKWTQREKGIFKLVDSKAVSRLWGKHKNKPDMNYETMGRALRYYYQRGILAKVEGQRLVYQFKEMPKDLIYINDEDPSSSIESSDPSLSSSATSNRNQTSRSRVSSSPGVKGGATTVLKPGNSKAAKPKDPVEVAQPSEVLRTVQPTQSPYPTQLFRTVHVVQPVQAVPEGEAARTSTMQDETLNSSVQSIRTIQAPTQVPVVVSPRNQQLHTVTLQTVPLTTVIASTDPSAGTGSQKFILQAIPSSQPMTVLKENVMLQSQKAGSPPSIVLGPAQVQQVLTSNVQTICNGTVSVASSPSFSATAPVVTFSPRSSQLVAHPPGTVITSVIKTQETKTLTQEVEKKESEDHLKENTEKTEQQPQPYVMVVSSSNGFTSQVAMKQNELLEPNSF
# Outline: as §1
# EHF = target: T5, EHF (Homo sapiens, UniProt Q9NZC4 1-300); details: protein: recombinant; tags: N-terminal GST; dsDNA, one strand shown
# T5 sequence: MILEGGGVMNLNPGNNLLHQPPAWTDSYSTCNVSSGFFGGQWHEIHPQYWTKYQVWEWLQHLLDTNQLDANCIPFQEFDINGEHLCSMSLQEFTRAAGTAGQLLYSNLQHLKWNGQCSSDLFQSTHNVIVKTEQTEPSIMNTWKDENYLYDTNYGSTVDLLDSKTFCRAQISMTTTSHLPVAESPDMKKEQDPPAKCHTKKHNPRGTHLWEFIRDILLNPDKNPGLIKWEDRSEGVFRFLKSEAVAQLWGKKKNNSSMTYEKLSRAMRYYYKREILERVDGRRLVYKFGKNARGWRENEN
# Outline: as §1
# SPI1 = SPI1 (Homo sapiens, UniProt P17947 1-270); details: protein: recombinant; tags: N-terminal GST; dsDNA, one strand shown
# Outline: as §1
# SPIB = SPIB (Homo sapiens, UniProt Q01892 1-262); details: protein: recombinant; tags: N-terminal GST; dsDNA, one strand shown
# Chain of SPIB (Q01892 whole entry): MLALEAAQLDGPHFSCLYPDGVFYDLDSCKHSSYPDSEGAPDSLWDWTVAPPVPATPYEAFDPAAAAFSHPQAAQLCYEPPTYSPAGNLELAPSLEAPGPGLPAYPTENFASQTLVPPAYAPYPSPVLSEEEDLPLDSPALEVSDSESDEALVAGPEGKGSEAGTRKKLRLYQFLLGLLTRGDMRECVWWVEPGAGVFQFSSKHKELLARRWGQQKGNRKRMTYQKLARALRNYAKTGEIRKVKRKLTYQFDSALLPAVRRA
# Outline: as §1
# ELK3 = target: T6, ELK3 (Homo sapiens, UniProt P41970 1-407); details: protein: recombinant; tags: N-terminal GST; dsDNA, one strand shown
# T6 sequence: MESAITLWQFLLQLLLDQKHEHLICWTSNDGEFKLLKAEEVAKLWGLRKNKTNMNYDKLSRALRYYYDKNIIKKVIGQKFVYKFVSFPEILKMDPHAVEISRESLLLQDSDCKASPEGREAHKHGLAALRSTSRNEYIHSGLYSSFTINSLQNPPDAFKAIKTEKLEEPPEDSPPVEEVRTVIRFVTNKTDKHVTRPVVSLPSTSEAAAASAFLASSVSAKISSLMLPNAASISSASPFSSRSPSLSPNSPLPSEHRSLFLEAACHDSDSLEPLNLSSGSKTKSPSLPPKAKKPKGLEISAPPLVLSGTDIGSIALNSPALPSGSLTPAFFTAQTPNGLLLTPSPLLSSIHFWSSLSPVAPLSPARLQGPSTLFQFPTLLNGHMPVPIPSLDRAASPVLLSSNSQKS
# Outline: as §1
# FEV = target: T7, FEV (Homo sapiens, UniProt Q99581 1-238); details: protein: recombinant; tags: N-terminal GST; dsDNA, one strand shown
# T7 sequence: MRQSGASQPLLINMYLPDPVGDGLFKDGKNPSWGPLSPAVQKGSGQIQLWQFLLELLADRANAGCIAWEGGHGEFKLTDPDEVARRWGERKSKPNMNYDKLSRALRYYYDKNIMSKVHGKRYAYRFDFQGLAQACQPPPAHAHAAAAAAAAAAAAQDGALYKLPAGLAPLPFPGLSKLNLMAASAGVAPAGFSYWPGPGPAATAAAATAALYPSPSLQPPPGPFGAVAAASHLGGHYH
# Outline: as §1
# ETV5 = ETV5 (Homo sapiens, UniProt P41161 1-510); details: protein: recombinant; tags: N-terminal GST; dsDNA, one strand shown
# Chain of ETV5 (P41161 whole entry): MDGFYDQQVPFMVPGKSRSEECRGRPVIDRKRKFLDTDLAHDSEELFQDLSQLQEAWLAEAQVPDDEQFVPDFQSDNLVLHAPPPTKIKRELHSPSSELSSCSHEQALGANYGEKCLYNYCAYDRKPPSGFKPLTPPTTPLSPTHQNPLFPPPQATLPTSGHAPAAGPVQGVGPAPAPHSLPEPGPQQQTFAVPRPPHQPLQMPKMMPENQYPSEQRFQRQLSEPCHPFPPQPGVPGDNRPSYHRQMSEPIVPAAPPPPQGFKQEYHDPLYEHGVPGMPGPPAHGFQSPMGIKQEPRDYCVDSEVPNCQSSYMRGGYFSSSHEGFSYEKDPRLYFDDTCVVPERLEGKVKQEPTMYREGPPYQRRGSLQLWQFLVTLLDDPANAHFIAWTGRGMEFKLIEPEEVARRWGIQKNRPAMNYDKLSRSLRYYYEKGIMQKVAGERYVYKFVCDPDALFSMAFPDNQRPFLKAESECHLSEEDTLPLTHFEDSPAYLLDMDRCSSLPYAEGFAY
# Outline: as §1
# HSF1 = HSF1 (Homo sapiens, UniProt Q00613 1-529); details: protein: recombinant; tags: N-terminal GST; chain copies: 3; dsDNA, one strand shown
# Chain of HSF1 (Q00613 whole entry): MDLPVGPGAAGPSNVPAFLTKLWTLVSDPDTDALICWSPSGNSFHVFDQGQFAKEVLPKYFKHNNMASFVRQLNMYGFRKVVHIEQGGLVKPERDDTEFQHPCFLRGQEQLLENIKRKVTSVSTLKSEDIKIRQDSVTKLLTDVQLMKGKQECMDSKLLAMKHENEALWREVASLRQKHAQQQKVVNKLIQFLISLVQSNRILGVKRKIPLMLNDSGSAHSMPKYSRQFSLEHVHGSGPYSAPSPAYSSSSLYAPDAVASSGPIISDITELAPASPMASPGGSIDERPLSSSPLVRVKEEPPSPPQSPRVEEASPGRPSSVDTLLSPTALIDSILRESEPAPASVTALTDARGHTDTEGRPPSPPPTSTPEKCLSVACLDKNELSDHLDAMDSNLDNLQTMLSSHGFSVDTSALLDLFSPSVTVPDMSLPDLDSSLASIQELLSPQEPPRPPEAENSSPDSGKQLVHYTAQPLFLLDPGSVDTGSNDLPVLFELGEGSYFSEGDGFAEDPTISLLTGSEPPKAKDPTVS
# Outline: as §1
# SPIC = target: T8, SPIC (Homo sapiens, UniProt Q8N5J4 1-248); details: protein: recombinant; tags: N-terminal GST; dsDNA, one strand shown
# T8 sequence: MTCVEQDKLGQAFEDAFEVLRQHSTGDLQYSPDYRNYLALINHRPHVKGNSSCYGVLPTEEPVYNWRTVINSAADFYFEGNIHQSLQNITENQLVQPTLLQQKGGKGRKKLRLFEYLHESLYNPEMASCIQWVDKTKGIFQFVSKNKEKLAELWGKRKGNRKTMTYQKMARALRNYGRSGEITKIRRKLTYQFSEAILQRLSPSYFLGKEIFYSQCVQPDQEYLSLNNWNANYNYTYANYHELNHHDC
# Outline: as §1
# ELF4 = ELF4 (Homo sapiens, UniProt Q99607 1-663); details: protein: recombinant; tags: N-terminal GST; dsDNA, one strand shown
# Chain of ELF4 (Q99607 whole entry): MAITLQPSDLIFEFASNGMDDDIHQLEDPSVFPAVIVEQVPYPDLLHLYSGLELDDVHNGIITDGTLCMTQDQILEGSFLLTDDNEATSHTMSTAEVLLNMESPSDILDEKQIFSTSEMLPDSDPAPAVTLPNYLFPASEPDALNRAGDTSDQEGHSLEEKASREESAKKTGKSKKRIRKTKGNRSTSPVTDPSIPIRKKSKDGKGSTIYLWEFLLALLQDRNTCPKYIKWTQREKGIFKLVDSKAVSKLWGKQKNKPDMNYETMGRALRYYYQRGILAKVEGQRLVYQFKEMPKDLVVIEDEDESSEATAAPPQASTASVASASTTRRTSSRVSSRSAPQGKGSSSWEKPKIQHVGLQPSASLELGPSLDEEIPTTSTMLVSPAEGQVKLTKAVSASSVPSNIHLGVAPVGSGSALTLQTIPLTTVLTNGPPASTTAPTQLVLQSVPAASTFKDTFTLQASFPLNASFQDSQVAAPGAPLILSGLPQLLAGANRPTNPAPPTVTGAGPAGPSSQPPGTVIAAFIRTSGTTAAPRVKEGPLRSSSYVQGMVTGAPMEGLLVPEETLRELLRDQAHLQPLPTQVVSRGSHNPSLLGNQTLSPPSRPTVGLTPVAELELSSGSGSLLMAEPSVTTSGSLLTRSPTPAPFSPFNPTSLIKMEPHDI
# Outline: as §1
# ELK4 = target: T9, ELK4 (Homo sapiens, UniProt P28324-2 1-405); details: protein: recombinant; tags: N-terminal GST; dsDNA, one strand shown
# T9 sequence: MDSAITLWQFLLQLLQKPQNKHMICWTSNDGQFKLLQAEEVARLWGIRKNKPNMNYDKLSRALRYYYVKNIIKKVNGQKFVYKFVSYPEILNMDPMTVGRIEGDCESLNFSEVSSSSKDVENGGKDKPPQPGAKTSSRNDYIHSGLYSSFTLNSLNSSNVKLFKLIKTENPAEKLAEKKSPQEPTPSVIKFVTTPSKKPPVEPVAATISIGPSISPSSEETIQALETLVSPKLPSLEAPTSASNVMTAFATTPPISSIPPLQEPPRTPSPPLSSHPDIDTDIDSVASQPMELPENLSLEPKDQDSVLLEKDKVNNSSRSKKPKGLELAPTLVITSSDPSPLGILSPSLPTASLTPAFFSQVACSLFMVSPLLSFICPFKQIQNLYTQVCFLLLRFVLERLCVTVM
# Outline: as §1
# ETV2 = target: T10, ETV2 (Homo sapiens, UniProt O00321 1-342); details: protein: recombinant; tags: N-terminal GST; dsDNA, one strand shown
# T10 sequence: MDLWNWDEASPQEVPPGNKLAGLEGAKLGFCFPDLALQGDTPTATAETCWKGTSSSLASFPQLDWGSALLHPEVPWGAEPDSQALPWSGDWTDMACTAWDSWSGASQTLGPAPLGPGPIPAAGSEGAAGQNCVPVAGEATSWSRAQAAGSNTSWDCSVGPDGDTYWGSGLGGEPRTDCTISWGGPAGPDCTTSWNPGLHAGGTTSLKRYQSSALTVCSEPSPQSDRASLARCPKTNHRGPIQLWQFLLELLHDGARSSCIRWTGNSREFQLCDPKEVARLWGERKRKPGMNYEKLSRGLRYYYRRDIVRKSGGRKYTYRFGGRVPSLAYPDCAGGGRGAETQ
# Outline: as §1
# ELF3 = target: T11, ELF3 (Homo sapiens, UniProt P78545 1-371); details: protein: recombinant; tags: N-terminal GST; dsDNA, one strand shown
# T11 sequence: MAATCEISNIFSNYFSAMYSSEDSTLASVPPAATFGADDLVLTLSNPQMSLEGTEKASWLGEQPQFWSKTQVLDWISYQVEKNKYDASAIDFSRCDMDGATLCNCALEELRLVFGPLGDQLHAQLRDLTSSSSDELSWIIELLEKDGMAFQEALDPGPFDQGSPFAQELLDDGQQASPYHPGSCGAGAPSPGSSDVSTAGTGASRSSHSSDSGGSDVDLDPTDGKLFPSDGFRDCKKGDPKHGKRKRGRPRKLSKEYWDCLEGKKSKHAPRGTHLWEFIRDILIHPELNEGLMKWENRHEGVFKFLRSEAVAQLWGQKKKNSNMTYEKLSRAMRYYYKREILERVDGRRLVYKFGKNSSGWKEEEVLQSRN
# Outline: as §1
# CRX = CRX (Homo sapiens, UniProt O43186 1-299); details: protein: recombinant; tags: N-terminal GST; dsDNA, one strand shown
# Chain of CRX (O43186 whole entry): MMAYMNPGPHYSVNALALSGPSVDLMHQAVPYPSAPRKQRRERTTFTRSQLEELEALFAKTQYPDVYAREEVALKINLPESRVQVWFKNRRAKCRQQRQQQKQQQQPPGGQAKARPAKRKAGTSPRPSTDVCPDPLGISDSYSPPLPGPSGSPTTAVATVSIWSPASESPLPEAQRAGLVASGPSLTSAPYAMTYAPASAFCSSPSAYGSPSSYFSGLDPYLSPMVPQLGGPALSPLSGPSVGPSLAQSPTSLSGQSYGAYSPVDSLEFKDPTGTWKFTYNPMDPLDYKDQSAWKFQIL
# Outline: as §1
# ETV1 = ETV1 (Homo sapiens, UniProt P50549 1-477); details: protein: recombinant; tags: N-terminal GST; dsDNA, one strand shown
# Chain of ETV1 (P50549 whole entry): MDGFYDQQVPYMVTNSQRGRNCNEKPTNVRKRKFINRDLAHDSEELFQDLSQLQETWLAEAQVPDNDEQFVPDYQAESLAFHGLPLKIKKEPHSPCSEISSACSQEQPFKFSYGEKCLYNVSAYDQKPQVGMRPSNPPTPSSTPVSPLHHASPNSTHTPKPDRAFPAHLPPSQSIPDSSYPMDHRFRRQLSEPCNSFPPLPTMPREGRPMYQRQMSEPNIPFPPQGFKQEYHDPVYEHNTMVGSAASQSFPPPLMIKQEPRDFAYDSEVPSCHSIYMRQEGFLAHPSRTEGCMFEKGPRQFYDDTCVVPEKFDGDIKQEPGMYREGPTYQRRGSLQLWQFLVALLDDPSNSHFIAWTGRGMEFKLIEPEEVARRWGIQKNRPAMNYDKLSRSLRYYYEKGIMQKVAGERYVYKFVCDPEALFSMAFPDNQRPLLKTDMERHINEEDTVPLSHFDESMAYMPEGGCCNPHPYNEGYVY
# Outline: as §1
sequence,measurement,setting,value
TTTTGG,binding signal,FLI1,"1.35 fold enrichment (6-mer frequency, TF over GST control)"
same,binding signal,ELK1,"1.42 fold enrichment (6-mer frequency, TF over GST control)"
same,binding signal,GABPA,"1.47 fold enrichment (6-mer frequency, TF over GST control)"
same,binding signal,ERG,"1.26 fold enrichment (6-mer frequency, TF over GST control)"
same,binding signal,ELF1,"1.36 fold enrichment (6-mer frequency, TF over GST control)"
same,binding signal,EHF,"1.37 fold enrichment (6-mer frequency, TF over GST control)"
same,binding signal,SPI1,"1.5 fold enrichment (6-mer frequency, TF over GST control)"
same,binding signal,SPIB,"1.63 fold enrichment (6-mer frequency, TF over GST control)"
same,binding signal,ELK3,"1.31 fold enrichment (6-mer frequency, TF over GST control)"
same,binding signal,FEV,"1.38 fold enrichment (6-mer frequency, TF over GST control)"
same,binding signal,ETV5,"1.55 fold enrichment (6-mer frequency, TF over GST control)"
same,binding signal,HSF1,"1.44 fold enrichment (6-mer frequency, TF over GST control)"
same,binding signal,SPIC,"1.38 fold enrichment (6-mer frequency, TF over GST control)"
same,binding signal,ELF4,"1.41 fold enrichment (6-mer frequency, TF over GST control)"
same,binding signal,ELK4,"1.45 fold enrichment (6-mer frequency, TF over GST control)"
same,binding signal,ETV2,"1.6 fold enrichment (6-mer frequency, TF over GST control)"
same,binding signal,ELF3,"1.44 fold enrichment (6-mer frequency, TF over GST control)"
same,binding signal,CRX,"1.6 fold enrichment (6-mer frequency, TF over GST control)"
same,binding signal,ETV1,"1.55 fold enrichment (6-mer frequency, TF over GST control)"
